# Assay outcomes (PubChem BioAssay)
# Only some compounds are listed: those with a hit (about 3.6% of all), similar ones and a draw of the others.
# BoNT A protease: inhibitors of Botulinum neurotoxin A light chain protease; actives 0.17% (n = 360,000); multiplex microsphere protease substrate cleavage, flow cytometry; inhibition, % at 10 µM; AID 588499; note: plate controls were buffer without enzyme for full effect and enzyme alone for no effect
# Anthrax LF inh2: inhibitors of Bacillus anthracis lethal factor protease | multiplex microsphere protease cleavage assay, LF | AID 588501 | P15917 | actives 0.12% (n = 360,000) | inhibition, % at 10 µM; note: plate controls were buffer without enzyme for full effect and enzyme alone for no effect
# Target sequence (P15917 whole entry, looked up): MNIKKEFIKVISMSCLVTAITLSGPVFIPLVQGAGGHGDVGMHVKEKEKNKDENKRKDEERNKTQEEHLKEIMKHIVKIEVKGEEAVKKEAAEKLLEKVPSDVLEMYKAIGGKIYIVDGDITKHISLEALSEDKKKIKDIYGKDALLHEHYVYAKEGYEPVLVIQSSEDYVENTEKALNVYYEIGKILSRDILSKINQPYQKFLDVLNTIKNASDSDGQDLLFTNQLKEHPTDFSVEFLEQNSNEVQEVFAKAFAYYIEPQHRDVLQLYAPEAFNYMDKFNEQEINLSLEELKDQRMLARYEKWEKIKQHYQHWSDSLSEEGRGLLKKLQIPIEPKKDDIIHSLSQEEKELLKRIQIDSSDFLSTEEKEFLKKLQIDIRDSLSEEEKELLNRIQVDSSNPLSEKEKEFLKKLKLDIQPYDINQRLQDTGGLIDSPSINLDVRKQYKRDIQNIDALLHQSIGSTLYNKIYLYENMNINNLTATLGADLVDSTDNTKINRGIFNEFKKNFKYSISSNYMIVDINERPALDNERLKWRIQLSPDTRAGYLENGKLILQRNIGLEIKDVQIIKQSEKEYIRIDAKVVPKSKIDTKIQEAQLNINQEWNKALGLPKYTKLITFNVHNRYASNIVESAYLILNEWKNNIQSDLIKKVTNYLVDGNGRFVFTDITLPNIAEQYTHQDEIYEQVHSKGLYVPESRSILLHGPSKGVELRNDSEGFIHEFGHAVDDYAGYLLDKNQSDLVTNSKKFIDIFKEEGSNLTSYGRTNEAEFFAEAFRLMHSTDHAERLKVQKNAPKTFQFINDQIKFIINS
# MazF activator: activators of E. coli MazEF toxin-antitoxin RNase | actives 0.32% (n = 350,000) | P0AE70 | AID 504720 | FAM/BHQ RNA-DNA oligo cleavage fluorescence, 5 h | activation, % at 20 µM; in the data active = activation above about 50%
# Bead autofluor: counter-screen for toxin protease inhibitors: compound fluorescence; compound autofluorescence counterscreen, microsphere flow cytometry; stronger effect = higher value; fluorescence intensity (test concentration not listed); actives 3.1% (n = 360,000); AID 624483; in the data active = fluorescence intensity above about 16000; inconclusive = no clear call, values can overlap the other calls
# BoNT-F LC inh: blocks Botulinum neurotoxin F light chain protease; actives 0.22% (n = 360,000); inhibition, % at 10 µM; Multiplex microsphere protease cleavage assay, flow cytometry; AID 588497; in the data active = inhibition above about 35%, passing the limit was not always enough; inconclusive = no clear call, values can overlap the other calls; note: plate controls were buffer without enzyme for full effect and enzyme alone for no effect
# Starred values were filed as active, the others as inactive; ? = inconclusive; . = not tested or not shown; ! = a repeat was not active. Cut-off read from the data, not from the text of the source, unless noted: active = inhibition above about 30%; inconclusive = no clear call, values can overlap the other calls; inactive = below that.
SMILES,BoNT A protease,Anthrax LF inh2,MazF activator,Bead autofluor,BoNT-F LC inh
CCN(CC)C(=O)C1=C(C)NC(=S)NC1c1cn(-c2ccccc2)nc1-c1ccc(Cl)cc1 (stereo not given),0,-1,-1,23563*,-2
O=[N+]([O-])c1ccc(C2CCCC/C2=N\OCc2cccc(F)c2)c([N+](=O)[O-])c1 (stereo not given),?,-4,-3,23769*,-9
COc1ccc(OC)c2c1C(=O)c1ccccc1C2=O,.,.,-90,.,.
CC(C(=O)NC1CC1)c1ncc(C(F)(F)F)cc1Cl (stereo not given),-1,2,9,4164,-3
Cc1ccccc1-n1c(SCc2c(C)noc2C)nnc1-c1cccnc1,9,4,70*,9980,11
Cc1ccccc1C(=O)NCCc1nnc(SCC(=O)Nc2nc(-c3ccccc3)cs2)n1C,?,-4,11,20936*,-2
CCN1CCN(c2ccc(S(=O)(=O)N3CCOCC3)cc2NC(=O)C(C)Oc2ccc(F)cc2)CC1 (stereo not given),3,8,3,7978,4
CCC(C)NC(=O)c1ccc(CSCc2ccc(Cl)cc2)o1 (stereo not given),0,25,1,3616,-8
CCCCCC1CC(CC#CCN2CCOCC2)C(=O)O1 (stereo not given),4,-1,-5,21965*,6
CCc1nc(-c2cc3ccc(C)cc3[nH]c2=O)no1,0,2,10,9970,-1
CC(C)C[C@H]1CNC(=S)N1C[C@H]1CCCN1C[C@H](Cc1ccc(O)cc1)N1C[C@H](CC(C)C)N(CCc2ccccc2)C1=S,0,-7,.,6088,0
CCOc1ccc(-c2cc(CCCC(=O)NCCc3ccc(OC)c(OC)c3OC)no2)cc1,0,-2,0,22608*,-1
O=C(CCCn1c(SCC(=O)NCCc2ccccc2)nc2ccccc2c1=O)NCC1CCCO1 (stereo not given),0,0,3,3293,-5
NS(=O)(=O)c1ccc(CCNC(=O)c2cccnc2)cc1,-2,-4,0,20577*,-5
COc1ccc(-n2c(COc3ccc(C)cc3)nnc2SCc2ccc(C#N)cc2)cc1,1,-2,-7,19083*,-1
COc1ccc(CC(=O)Nc2ccc(S(=O)(=O)Nc3nc(C)cc(C)n3)cc2)cc1,2,-5,-7,19652*,3
CCOC(=O)C1=NN(c2ccccc2)C2=NC(C)=C(C(=O)OC)C(c3cccs3)N12 (stereo not given),-1,2,-6,9628,-5
COC(=O)C1=C(Nc2ccc(C)cc2)C=C(C)C(C(=O)OC)C1c1ccc(OC)cc1 (stereo not given),-1,-6,-6,6441,-6
N#C/C(=C\c1ccc(N2CCOCC2)o1)C(=O)Nc1ccc(O)cc1,-1,-1,-730,4565,2
COc1ccc(CCNC(=O)CSc2nnc(Cn3c(=O)sc4ccccc43)n2C)cc1OC,?,0,4,24341*,-2
O=C(CCN1C(=O)/C(=C/c2cccc(Br)c2)SC1=S)NNC(=O)c1cccnc1,-1,-3,-5,16764*,-4
O=[N+]([O-])c1cc2c(cc1Br)-c1ccccc1C2,0,6,4,3645,0
CCC(C)(C(=O)NC1CCCCC1)N(C(=O)CNC(C)=O)c1c(C)n(C)n(-c2ccccc2)c1=O (stereo not given),1,-3,0,3852,-6
CCN(CC)C(=O)C1=C(C)N(CCCOC)C(=O)C(CC(=O)NC2CC2)C1 (stereo not given),1,5,2,3638,4
Cc1cnc(C(=O)N(c2ccccc2)C(c2ccccc2)c2nc3ccccc3[nH]2)cn1 (stereo not given),0,-4,.,5460,-1
SMILES,BoNT A protease,Anthrax LF inh2,MazF activator,Bead autofluor,BoNT-F LC inh
Cc1ccc(C)c2[nH]c(=O)c(C(c3nnnn3CCc3ccccc3)N3CCOCC3)cc12 (stereo not given),0,-2,-26,2447,-1
COc1ccccc1P(=O)(Cc1ccccc1[N+](=O)[O-])c1ccccc1 (stereo not given),5,5,-2,2870,30
Cc1nc(N2CCN(c3ccccc3)CC2)nc2c1C(=O)CC(C)C2 (stereo not given),1,-2,-4,21996*,1
Cc1ccc2[nH]c(=O)c(CN(CCO)C(=O)N(C)C)cc2c1,-6,-2,-2,17576*,-8
CCN1C(=O)[C@H]2[C@@H](c3ccc(Cl)cc3)N3C(=O)CN(CC4CC4)C(=O)[C@@]3(Cc3ccccc3)[C@H]2C1=O,0,-2,-3,4007,0
CCOC(=O)NC1(C(F)(F)F)C(=O)N(Cc2ccccc2)C2=C1C(=O)CC(C)(C)C2 (stereo not given),-4,-4,1,25964*,-8
CC(C)NCCOCCSc1ccc(Cl)cc1,1,1,6,4626,21
CC(=O)c1cccc(S(=O)(=O)N(CCCO)Cc2cc3ccc(C)cc3[nH]c2=O)c1,-6,0,0,24495*,-7
Cc1cccn2c(=O)c3cc(C(=O)NCCc4ccccc4)c(=N)n(Cc4ccco4)c3nc12,12,17,6,3758,20
COc1ccc(N2CCN(C(=O)c3cc(=O)c4cc(C)c(C)cc4o3)CC2)cc1,2,5,6,3164,0
Cc1cc(C(F)(F)F)nn1Cc1n[nH]c(=S)n1-c1cccc(Cl)c1,5,-3,8,15165,7
CCc1nnc(NC(=O)CN2CC(C)OC(C)C2)s1 (stereo not given),2,-9,-31,3060,34*
COc1ccc(-c2cc3nc(C)c(CCC(=O)NCc4ccco4)c(C)n3n2)c(OC)c1,-1,-1,6,20470*,0
O=C(COc1cc(Cl)ccc1Cl)Nc1ccc2[nH]c(=O)[nH]c2c1,-4,-2,-11,6478,2
Cn1c(=O)cc(OCCCC(=O)Nc2cccnc2)c2ccccc21,-2,-2,-10,23694*,-2
CCCCN(C(=O)C1=NN(c2ccccc2)C(=O)CC1)c1c(N)n(CCC)c(=O)[nH]c1=O,0,-2,1,3755,-4
CC(Sc1ccccn1)C(=O)Nc1ccccc1 (stereo not given),0,-4,12,20487*,0
CC(=O)Nc1ccc(NC(=O)c2ccccc2N(C)S(C)(=O)=O)cc1,-4,-2,-2,24126*,-9
CCc1cccc(NC(=O)CSc2nc(C)cs2)c1,0,-7,6,3936,0
O=C1c2ccccc2NC2(CCCCC2)N1c1ccc(O)cc1,5,54*,8,6978,156*
CCC1CCCCN1CCCNC(=O)COc1cc(=O)n(C)c2ccccc12 (stereo not given),-1,0,-1,20141*,-2
Cc1ccc(C(=O)Nn2c(N)c(S(=O)(=O)c3ccc(C)cc3)c3nc4ccccc4nc32)cc1,1,?,-2,7509,4
C#CCNC(=O)c1ccc2sc([C@H]3C[C@H](O)[C@@H](CO)O3)nc2c1,0,-5,.,2917,-2
COC(=O)c1c(/N=C/N(C)C)sc2c1CCN(c1ncc(C(F)(F)F)cc1Cl)C2,0,-2,51*,3166,-8
COC(=O)c1ccc2nc(-c3ccco3)c(Cc3ccccc3)n2c1,1,2,.,6134,-4
CCCCOCCCNC(=O)C[C@@H]1C[C@@]2(C(=O)OCC)CCCC=C2N(Cc2ccc3c(c2)OCO3)C1=O,-1,-6,.,4590,-7
CCC(C)NC(=O)c1ccccc1NC(=O)c1ccc(CSc2ccc(C)cc2)cc1 (stereo not given),-3,-4,-3,17124*,-6
COC(=O)CSc1nnc(-c2ccc(S(=O)(=O)N3CCCC3)cc2)o1,-1,0,-4,6003,3
CCCc1[nH]nc2c1C1(C(=O)N(Cc3ccccc3)c3ccccc31)C(C(=O)OC)=C(N)O2 (stereo not given),8,-15,1,17223*,9
CC(C)OC(=O)c1cccnc1SCc1cc(=O)n2ccccc2n1,-2,0,0,24425*,-5
